Test results as given in PubChem BioAssay AID1159580 (chemical genetic matrix, 2015).
“And” between values parts separate entries of the source, which are not always exact repeats. Equal values may be shown once. About 2,000 (36%) of roughly 5,500 compounds were called active. Not shown: some 18% with an inconclusive outcome. Cut-off read from the data, not from the text of the source: active = normalized growth mostly below about 0.91 (no sharp cut-off); inconclusive = no clear call, values can overlap the other calls; inactive = mostly above about 0.92. This is one part of the list.

Test: chemical genetic growth profiling, strain panel (AID 1159580);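 note: tested at 20 µM; growth read once vehicle control cultures reached saturation at 30 °C; 1 = growth at the plate median or of vehicle wells; lower values mean less growth of the strain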
Settings: S. cerevisiae deletion strains, growth OD

Measured: normalized growth

Oc1cc(O)c2c(c1)O[C@H](c1ccc(O)c(O)c1)[C@@H](O)C2
inactive: locus YAL021C, strain ccr4, hits give low values 1.03 | locus YAL026C, strain drs2, hits give low values 1.01 | locus YAL030W, strain snc1, hits give low values 1.01 | locus YBL061C, strain skt5, hits give low values 1.01 | locus YBR009C, strain hhf1, hits give low values 0.993 | locus YBR021W, strain FUR4, hits give low values 1.05 | locus YBR023C, strain chs3, hits give low values 1.02 | locus YBR171W, strain sec66, hits give low values 1.01 | locus YBR229C, strain ROT2, hits give low values 0.957 | locus YBR231C, strain swc5, hits give low values 1.01 | locus YBR279W, strain paf1, hits give low values 1.01 | locus YCL011C, strain gbp2, hits give low values 1.01 | locus YCL016C, strain dcc1, hits give low values 1.01 | locus YCL029C, strain bik1, hits give low values 0.972 | locus YCL061C, strain MRC1, hits give low values 1.01 | locus YCL069W, strain vba3, hits give low values 1 | locus YCR088W, strain abp1, hits give low values 1.01 | locus YDL005C, strain med2, hits give low values 1.01 | locus YDL035C, strain GPR1, hits give low values 0.985 | locus YDL040C, strain nat1, hits give low values 1 | locus YDL074C, strain BRE1, hits give low values 1 | locus YDL101C, strain DUN1, hits give low values 0.979 | locus YDL185W, strain tfp1, hits give low values 0.978 | locus YDL192W, strain arf1, hits give low values 0.992 | locus YDR001C, strain nth1, hits give low values 0.994 | locus YDR069C, strain doa4, hits give low values 1.02 | locus YDR101C, strain arx1, hits give low values 1.03 | locus YDR137W, strain rgp1, hits give low values 1.03 | locus YDR159W, strain sac3, hits give low values 1 | locus YDR162C, strain NBP2, hits give low values 0.962 | locus YDR195W, strain ref2 0.972 | locus YDR297W, strain sur2, hits give low values 1.01 | locus YDR318W, strain mcm21, hits give low values 0.981 | locus YDR334W, strain swr1, hits give low values 1 | locus YDR335W, strain msn5, hits give low values 1.01 | locus YDR388W, hits give low values 0.963 | locus YDR392W, strain spt3, hits give low values 0.981 | locus YDR502C, strain sam2, hits give low values 1.01 | locus YEL003W, strain gim4, hits give low values 1.02 | locus YEL037C, strain rad23, hits give low values 1.01 | locus YEL061C, strain CIN8 (second series), hits give low values 1 | locus YEL061C, strain CIN8, hits give low values 0.988 | locus YER015W, strain faa2, hits give low values 1 | locus YER016W, strain bim1, hits give low values 0.997 | locus YER110C, hits give low values 0.98 | locus YER111C, strain swi4, hits give low values 0.988 | locus YER155C, strain BEM2 (second series), hits give low values 1.01 | locus YER155C, strain BEM2, hits give low values 0.991 | locus YER167W, strain BCK2, hits give low values 0.994 | locus YFR010W, strain ubp6, hits give low values 1.02 | locus YGL078C, strain dbp3, hits give low values 0.99 | locus YGL086W, strain mad1, hits give low values 1.04 | locus YGL167C, strain pmr1, hits give low values 1.01 | locus YGL173C, strain kem1, hits give low values 1.01 | locus YGL227W, strain vid30, hits give low values 1 | locus YGL240W, strain doc1, hits give low values 1.01 | locus YGL248W, strain PDE1, hits give low values 0.988 | locus YGL253W, strain hxk2, hits give low values 1.01 | locus YGR078C, strain PAC10, hits give low values 0.976 | locus YGR135W, strain pre9, hits give low values 0.966 | locus YGR252W, strain gcn5, hits give low values 0.947 | locus YHR013C, strain ard1, hits give low values 0.984 | locus YHR027C, strain rpn1, hits give low values 1.01 | locus YHR030C, strain SLT2, hits give low values 0.996 and 0.983 | locus YHR079C, strain IRE1 (second series), hits give low values 0.979 | locus YHR079C, strain IRE1, hits give low values 0.974 | locus YHR094C, strain hxt1, hits give low values 0.972 | locus YHR129C, strain ARP1, hits give low values 0.998 | locus YHR142W, strain chs7, hits give low values 1.03 | locus YHR200W, strain rpn10, hits give low values 0.975 | locus YIL066C, strain RNR3, hits give low values 0.992 | locus YIL073C, strain SPO22, hits give low values 1.02 | locus YIL125W, strain kgd1, hits give low values 1 | locus YIR030C, strain dcg1, hits give low values 0.994 | locus YJL092W, strain hpr5, hits give low values 1 | locus YJL095W, strain BCK1 (second series), hits give low values 1 | locus YJL095W, strain BCK1, hits give low values 0.977 and 0.984 | locus YJL115W, strain asf1, hits give low values 1 | locus YJL129C, strain trk1, hits give low values 1.01 | locus YJL134W, strain LCB3, hits give low values 0.989 | locus YJL154C, strain vps35, hits give low values 1 | locus YJL164C, strain tpk1, hits give low values 1.01 | locus YJL166W, strain qcr8, hits give low values 1.02 | locus YJL168C, strain set2, hits give low values 0.99 | locus YJL187C, strain SWE1 (second series), hits give low values 0.971 | locus YJL187C, strain SWE1, hits give low values 1.01 | locus YJR043C, strain POL32, hits give low values 1.01
